Active and inactive are the calls of the source. Rule as the data show it, unless noted: active = nuclear beta-catenin stimulation mostly above about 4.2% (no sharp cut-off); inactive = mostly below about 10%.
Assays:
[1] = stimulators of nuclear beta-catenin in C2C12, primary screen, imaging, WNT3A-conditioned medium, mouse C2C12, NPC library (AID 1117326); conditions: stronger effect = higher value
[2] = stimulators of insulin release from INS-1E, primary screen, cell-based, 5 mM glucose, NPC library (AID 1117329;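 active = compound raises insulin release from rat beta cells at 5 mM glucose, no numeric limit stated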); conditions: rat INS-1E insulin secretion, at 10 µM, stronger effect = higher value
[3] = growth inhibition of GSK3B-pretreated HCT116 cells – cell-based, CellTiter-Glo, 0.2 to 20 µM (AID 1117336;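 active = compounds lowering colon cancer cell viability after pretreatment blocking the GSK3B kinase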); conditions: HCT116 viability after GSK3B inhibitor, at 20 µM, stronger effect = higher value
[4] = inhibition of endothelial tube formation, primary screen, imaging, VEGF stimulated, CD31 staining, tube area, NPC library (AID 1117340;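 active = compound that reduces growth-factor-driven endothelial tube area in a mixed cell culture, no cutoff stated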); conditions: VEGF-stimulated ADSC/ECFC co-culture, at 10 µM, stronger effect = higher value
[5] = glucagon-like peptide 1 release enhancers, primary assay, NCI-H716 cell line, NPC library (AID 1117341;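 active = compound raises GLP1 secretion from the human gut endocrine cells, with no numeric limit stated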); conditions: NCI-H716 cells, at 10 µM, stronger effect = higher value
[6] = HCT116 colon cancer cell growth inhibition, primary screen, CellTiter-Glo luminescence, NPC library (AID 1117342;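 active = compounds that lower survival of HCT116 colon cancer cells in the luminescence readout, no numeric limit stated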); conditions: at 20 µM (top of the series)
[7] = CellTiter-Glo luminescent readout of SW480 viability loss, NPC library primary (AID 1117343;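 active = compounds that lower viability of the colon cancer cells in the luminescence readout, with no numeric limit stated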); conditions: CellTiter-Glo luminescence; at 20 µM (top of the series) unless noted
[8] = decreased DLD-1 cellular survival, CellTiter-Glo luminescent readout, NPC compound collection, primary HTS (AID 1117346;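 active = compounds that lower survival of DLD-1 colon cancer cells in the luminescence readout, no cutoff given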); conditions: DLD-1 viability, CellTiter-Glo luminescence; at 20 µM (top of the series)
[9] = biological target: NAD(+) hydrolase SARM1 (Homo sapiens) (UniProt Q6SZW1); assay: SARM1 TIR NADase inhibitors, cell lysate, NAD-Glo luminescence (AID 1508614;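 active = compound whose remaining NAD level is above about 45 nM, limit read from the data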;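 also: higher remaining NAD means stronger inhibition of SARM1 NADase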); conditions: SAM-TIR HEK293T lysate NADase, at 1 µM, stronger effect = higher value
Sequence of NAD(+) hydrolase SARM1 (Homo sapiens) (Q6SZW1 whole entry, looked up): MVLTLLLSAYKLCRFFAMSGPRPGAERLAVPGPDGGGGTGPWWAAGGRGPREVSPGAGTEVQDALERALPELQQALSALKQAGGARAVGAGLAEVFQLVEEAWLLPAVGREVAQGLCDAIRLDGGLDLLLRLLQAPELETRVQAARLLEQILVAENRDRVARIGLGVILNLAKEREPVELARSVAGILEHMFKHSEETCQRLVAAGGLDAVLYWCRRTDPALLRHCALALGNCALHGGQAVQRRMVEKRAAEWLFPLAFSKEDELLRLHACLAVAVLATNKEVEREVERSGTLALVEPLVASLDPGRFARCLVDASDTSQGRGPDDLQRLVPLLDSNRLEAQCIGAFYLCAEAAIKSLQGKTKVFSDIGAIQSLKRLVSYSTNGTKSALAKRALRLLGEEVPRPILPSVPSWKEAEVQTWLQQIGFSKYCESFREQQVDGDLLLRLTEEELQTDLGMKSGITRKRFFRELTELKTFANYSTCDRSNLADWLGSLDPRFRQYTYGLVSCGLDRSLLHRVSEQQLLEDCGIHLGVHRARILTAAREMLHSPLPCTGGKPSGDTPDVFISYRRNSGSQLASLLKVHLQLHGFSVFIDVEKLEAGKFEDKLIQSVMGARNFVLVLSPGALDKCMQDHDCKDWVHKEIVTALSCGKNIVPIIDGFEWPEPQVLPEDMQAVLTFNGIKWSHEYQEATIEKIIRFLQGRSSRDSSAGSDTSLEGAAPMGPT

[10] = LFS_MB_P medulloblastoma growth inhibition, cell-based, chromothripsis tumors, cisplatin or BGB combos (AID 1671449; in the data active = inhibition above about 80%;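 also: cells exposed for 96 hours; 0% = vehicle DMSO and 100% = killing by high DMSO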); conditions: LFS_MB_P medulloblastoma cells
[11] = ICB984 medulloblastoma cell growth inhibition, synergistic combos for chromothripsis tumors, cisplatin or BGB combos (AID 1671451; call rule not given here;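 also: cells exposed for 96 hours before readout; 0% = vehicle DMSO and 100% = killing by high DMSO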); conditions: ICB984 medulloblastoma cells, drug combinations, stronger effect = higher value
[12] = differential killing of epithelial or mesenchymal cells, primary screen, imaging, PC-3E GFP, TEM4-18 mCherry, co-culture (AID 1345086;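 active = compounds killing one labelled cell type while sparing the other, by normalised counts and ratio limits, not self-fluorescent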;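 as to all read-outs here: cells exposed to compound for 72 h before imaging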;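 as to red/green cell ratio (normalised): normalised mesenchymal count divided by normalised epithelial count so high means epithelial killing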); conditions: imaging cell counts, at 1 µM; for red/green cell ratio (normalised): actives lie on both sides, counts scaled to control wells, 1 = unselective
[13] = sensitizers of A549 cells to miR-34 induction, primary screen, imaging, A549 dox-inducible miR-34, nuclei and caspase counts (AID 1347080;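 active = compounds whose cell count with miR-34 switched on is under 0.7 times the count with it off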); conditions: A549 miR-34 inducible, Hoechst nuclei count, 48 h
[14] = biological target: 6-phosphogluconate dehydrogenase, decarboxylating (Homo sapiens) (UniProt P52209); assay: 6PGD enzyme inhibitors, primary screen, biochemical, human, recombinant enzyme, NADPH absorbance (AID 1159550;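 active = at least 20% inhibition of 6-phosphogluconate dehydrogenase activity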); conditions: recombinant 6PGD, NADPH absorbance 341 nm; at 10 µM; stronger effect = higher value
Sequence of 6-phosphogluconate dehydrogenase, decarboxylating (Homo sapiens) (P52209 whole entry, looked up): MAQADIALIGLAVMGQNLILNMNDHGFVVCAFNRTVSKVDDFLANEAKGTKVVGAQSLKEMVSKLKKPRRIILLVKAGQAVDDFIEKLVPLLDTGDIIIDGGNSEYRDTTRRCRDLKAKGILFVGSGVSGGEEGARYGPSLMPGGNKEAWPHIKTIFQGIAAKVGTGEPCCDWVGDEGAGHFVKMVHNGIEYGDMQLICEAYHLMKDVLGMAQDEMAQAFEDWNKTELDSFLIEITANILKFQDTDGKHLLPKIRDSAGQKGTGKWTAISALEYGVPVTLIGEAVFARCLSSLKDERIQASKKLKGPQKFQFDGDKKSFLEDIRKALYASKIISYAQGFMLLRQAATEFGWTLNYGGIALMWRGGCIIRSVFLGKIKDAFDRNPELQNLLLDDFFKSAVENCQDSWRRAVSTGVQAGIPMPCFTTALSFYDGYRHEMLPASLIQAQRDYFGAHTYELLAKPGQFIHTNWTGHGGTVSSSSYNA

[15] = measured here: epithelial PC-3E GFP cell survival
[16] = measured here: mesenchymal TEM4-18 mCherry cell survival
[17] = stronger effect = lower value, cell number ratio, induced over uninduced
[18] = measured here: relative caspase fold change +Dox/-Dox
[19] = measured here: total cells with miR-34 induction, stronger effect = lower value
[20] = measured here: total cells without miR-34 induction

COc1ccc(-n2nc(CCC(=O)N(C)O)cc2-c2ccc(Cl)cc2)cc1
nuclear beta-catenin stimulation ([1]; at 10 µM): 0.6% (inactive) | nuclear beta-catenin stimulation ([1]; stimulation, at 2 µM): 0.2% | insulin secretion stimulation [2]: 2.7% (inactive) | viability decrease [3]: 91.8% (active) | tube area decrease [4]: 19.2% (inactive) | GLP1 secretion stimulation [5]: 9.1% (inactive) | inhibition of viability [6]: 94.4% (active) | viability decrease (inhibition) [7]: 130% (active) | viability decrease (inhibition) [8]: 102% (active) | remaining NAD [9]: 10 nM (inactive)

CCCCCCCC(=O)OCC(COC(=O)CCCCCCC)OC(=O)CCCCCCC
nuclear beta-catenin stimulation ([1]; at 10 µM): -0.5% (inactive) | nuclear beta-catenin stimulation ([1]; stimulation, at 2 µM): -1.9% | insulin secretion stimulation [2]: 0.2% (inactive) | GLP1 secretion stimulation [5]: -5.4% (inactive)

Cc1ccc2nc(N)[nH]c(=O)c2c1Sc1ccncc1
nuclear beta-catenin stimulation ([1]; at 10 µM): 63.4% (active) | nuclear beta-catenin stimulation ([1]; stimulation, at 2 µM): 61.7% | insulin secretion stimulation [2]: 1.1% (inactive) | viability decrease [3]: 94.2% (active) | tube area decrease [4]: 50.9% (active) | GLP1 secretion stimulation [5]: 1.3% (inactive) | inhibition of viability [6]: 81.5% (active) | viability decrease (inhibition) [7]: 78.8% (active) | viability decrease (inhibition) [8]: 42.1% (inactive) | inhibition ([10]; at 0.5 µM, stronger effect = higher value): 15.7% (inactive) | inhibition ([10]; measured here: combination with BGB IC20, at 0.005 µM): -4.28% | inhibition ([10]; measured here: combination with BGB IC40, at 0.005 µM): -17.9% | inhibition ([10]; measured here: combination with BGB IC40, at 0.05 µM): -6.64% | inhibition ([10]; measured here: combination with cisplatin, at 0.5 µM, stronger effect = higher value): 12.2% | inhibition ([10]; measured here: combination with cisplatin, at 5 µM, stronger effect = higher value): -5.06% | inhibition ([11]; BGB IC20 combo, at 0.005 µM): -27.9% | inhibition ([11]; BGB IC40 combo, at 0.005 µM): -29.4% | inhibition ([11]; BGB IC40 combo, at 0.05 µM): -15.3% | inhibition ([11]; at 0.5 µM): -23.3% (inactive) | inhibition ([11]; cisplatin combo, at 0.05 µM): -21.2% | inhibition ([11]; cisplatin combo, at 0.5 µM): -25.7% | inhibition ([11]; cisplatin combo, at 5 µM): -19.8% | inhibition ([11]; measured here: 5 uM single agent, at 5 µM): -37.5%

CCN(CC)C(=O)c1cccnc1
nuclear beta-catenin stimulation ([1]; at 10 µM): 2.1% (inactive) | nuclear beta-catenin stimulation ([1]; stimulation, at 2 µM): -1% | insulin secretion stimulation [2]: 1.2% (inactive) | viability decrease [3]: 6.1% (inactive) | GLP1 secretion stimulation [5]: 1.6% (inactive) | inhibition of viability [6]: 14.5% (inactive) | viability decrease (inhibition) [7]: -1.1% (inactive) | viability decrease (inhibition) [8]: 6.2% (inactive) | red/green cell ratio (normalised) [12]: 1.14 (inactive) | normalised cell number [12, 15]: 0.99 | normalised cell number [12, 16]: 1.13 | fold change [13, 17]: 0.953 (inactive) | fold change [13, 18]: 0.829 | cell count [13, 19]: 8700 | cell count [13, 20]: 9130 | remaining NAD [9]: 10 nM (inactive)

Cc1c(C)n(CCN(C)C)c2ccc(C(=O)OCCN(C)C)cc12
nuclear beta-catenin stimulation ([1]; at 10 µM): 1.1% (inactive) | nuclear beta-catenin stimulation ([1]; stimulation, at 2 µM): 14.1% | insulin secretion stimulation [2]: 0.4% (inactive) | viability decrease [3]: 41.2% (inactive) | inhibition of viability [6]: 27.7% (inactive) | viability decrease (inhibition) [7]: 71.7% (active) | viability decrease (inhibition) [8]: 0.9% (inactive)

Cc1ccc(O)cc1
nuclear beta-catenin stimulation ([1]; at 10 µM): 0.9% (inactive) | nuclear beta-catenin stimulation ([1]; stimulation, at 2 µM): 13.3% | viability decrease [3]: 4.4% (inactive) | tube area decrease [4]: -11.8% (inactive) | inhibition of viability [6]: 13.6% (inactive) | viability decrease (inhibition) [7]: -6.4% (inactive) | viability decrease (inhibition) [8]: -0.4% (inactive) | inhibition [14]: -1.83% (inactive) | red/green cell ratio (normalised) [12]: 1.31 (inactive) | normalised cell number [12, 15]: 1.05 | normalised cell number [12, 16]: 1.37 | fold change [13, 17]: 0.843 (inactive) | fold change [13, 18]: 3.01 | cell count [13, 19]: 10700 | cell count [13, 20]: 12700
